The source of these data is PubChem BioAssay AID493208 (National Center for Advancing Translational Sciences (NCATS), 2011).

In all, about 44,000 compounds went through this assay and about 340 (0.77%) were called active. Inconclusive results (about 5%) are left out. The list comes from a sample in which actives are over-represented; it also holds similar structures and randomly drawn compounds. Unmarked numbers belong to inactive results. Calls follow the shape of the dose curve; as a rule, active = well fitted inhibition curve with a large enough effect; inconclusive = small, poorly fitted or top-dose-only effect; inactive = flat fitted curve, though single readings scatter.
Potency is read from the fitted curve at half-maximal effect.

The assay can be described thus: Acumen qHTS Assay for Inhibitors of the mTORC1 Signaling Pathway in MEF (Tsc2-/-, p53-/-) Cells: Sytravon. Also: nearly all actives have a fitted effect of over 50% in size. The settings on record: phospho-rpS6 immunofluorescence/PI, 24 h; series mostly up to 38.3 µM; activity change, negative = inhibition: at the top concentration. From the text:
NIH Molecular Libraries Probe Production Centers Network [MLPCN] NIH Chemical Genomics Center [NCGC] MLPCN Grant: NS059428-01 Assay Submitter (PI): Blenis, John; Hoffman, Greg; Harvard University NCGC Assay Overview: The mammalian target of rapamycin (mTOR) is an intracellular serine/threonine kinase Aberrant regulation of mTOR signaling plays a causative role in a number of human diseases, including cancer, benign tumors such as lymphangioleiomyomatosis (LAM) and Tuberous Sclerosis Complex (TSC), and metabolic diseases such as diabetes and obesity. This project aims to identify inhibitors of ribosomal protein S6 (rpS6) phosphorylation. The phosphorylation of rpS6 is a key event downstream of mTOR activation. The assay uses a phospho-specific antibody of phospho-rpS6 to detect inhibitors of mTOR activation. Mutations in the Tsc1 and Tsc2 genes are the underlying genetic lesions responsible for TSC, causing constitutive activation of the mTORC1 pathway and leading to profound effects on cell metabolism. Aberrant metabolism in cancer has recently received significant attention as a target to develop therapeutic agents in the treatment of cancer.1 As Tsc2-/- cells have lost the ability to respond to energy and growth factor deprivation, these cells are unable to properly down regulate cellular biosynthetic processes in response to metabolic stress, and are thus extremely sensitive to glucose deprivation-induced death.2 A central goal of this project is to explore the unique cell survival and metabolic properties of cells with Tsc1 or Tsc2 by screening for compounds that selectively target the Tsc2-/- MEFs by screening both Tsc2-/- and WT MEF cell lines. We hope to better understand these aspects of TSC physiology in order to exploit them for therapeutic benefit.
NCGC Acumen Assay Protocol Summary: For quantitative high throughput analysis of mTORC1 signaling, we developed a cell-based assay for immuno-fluorescence based detection of rpS6 phosphorylation on the Acumen Explorer that will be used a platform for the primary small molecule screen. Mouse embryonic fibroblasts (MEFs) are cultured in 1536-well plates using DMEM + 10% FBS. Twenty-four hrs after plating, test compounds (solubilized in DMSO) are delivered and incubated with the cells for 24 hrs at 37 degree Celsius. Following the incubation, media with compound is aspirated and the cells are fixed in 4% paraformaldehyde (PFA) containing PBS + 0.2% TX-100. Next, PFA is aspirated, cells are washed two times with PBS plus 0.2% TX-100 and the cells are blocked for 1 hr at room temperature (blocking buffer: LiCOR Blocking Buffer plus 0.2% TX-100). […] Cells are washed two times with PBS plus 0.2% TX-100, and stained with 10 uM propidium iodide (PI) for 20-25 minutes for cell number measurement (1:500 dilution of Hoescht staining is also added for IN Cell imaging). The plates are scanned on the Acumen Explorer laser scanning instrument (TTP Labtech) using the 488nm laser for simultaneous excitation of the Alexa-488 and PI. […] The normalized phospho-S6 staining is calculated as the ratio of the integrated Alexa 488 intensity divided by the integrated PI intensity for the single concentration rapamycin control (7.5 nM) and DMSO columns. […] Inhibition of the pathway is defined based on the normalized phospho-S6 intensity in rapamycin treated cells. Active cells are defined as those with a normalized phospho-S6 staining above this threshold, and each treatment is reported as the % positive cells in the well, where thresholds are defined by selecting wells with the highest and lowest signal and differentiating between the % non-active and % active populations. In addition to the pathway specific phospho-S6 endpoint, the number of PI stained cells from the Acumen is recorded as a measure of cell viability. The primary screen was performed with a MEF cell line in a defined genetic background, Tsc2-/-, p53-/- cell line stably transfected with an empty vector control (Tsc2-/- MEF).
On the technique in general: In qHTS, concentration-response curves come from the screen itself.
Regarding `CCC(=O)NCc1cc(-c2nn(C)c(=O)c3ccccc23)ccc1OC`, the “activity change, negative = inhibition” value was 0.553%.
Same read-out and setting: under `Cc1nc2ccn(Cc3cccs3)c(=O)c2cc1C(=O)NCc1ccc(Cl)cc1` stands -5.14%.
On to `CCOc1ccc(N(Cc2ccccc2)C(=O)c2nc(S(C)(=O)=O)ncc2Cl)cc1`, for which the Potency is 0.736 µM (active).
Regarding `Cc1ccc(-c2nc(SCc3ccc(Br)cc3)n3[nH]c(=O)cc3n2)cc1`, the “activity change, negative = inhibition” value was -2.33%.
Same read-out and setting: under `CCSc1ncc(Cl)c(C(=O)Nc2cc(C)ccc2C)n1` stands 5.83%.
Consider `COc1ccc(C(F)(F)F)cc1NC(=O)c1sc2nc(-c3cccs3)ccc2c1N`, for which the Potency was 18.5 µM (active).
With `CCCCN(CC)CCCNC(=O)Cn1ncc2c([nH]c3ccc(C)cc32)c1=O`, the “activity change, negative = inhibition” value was 7%.
The same measure, in the same setting: under `O=C(c1cnn(-c2ccc(F)cc2)c1-n1cccc1)N1CCN(c2ccc(F)cc2)CC1` stands -7.02%; under `O=C(CCOc1ccccc1)N(Cc1cccnc1)c1nc2ccc(Cl)cc2s1`, -0.351%; under `CCOc1ccc(N2CC(C)Cn3c2nc2c3c(=O)n(Cc3c(F)cccc3Cl)c(=O)n2C)cc1` (configuration not stated), -8.65%.
Same read-out and setting: under `COc1cccc(Nc2nc3ccccc3c3nncn23)c1` stands -4.37%.
The same measure, in the same setting: under `Cc1ccc(Nc2nnc(-c3ccc(C)c(S(=O)(=O)N4CCCCC4)c3)c3ccccc23)cc1` stands -1.69%; under `CCOc1cc(C(=O)NCCc2csc3nc(-c4ccc(C)cc4)nn23)cc(OCC)c1OCC`, -0.174%; under `CCN(C(=O)Cn1cc(S(=O)(=O)N2CCN(c3ccccc3F)CC2)c2ccccc2c1=O)c1ccc(C)c(C)c1`, 3.33%.
Regarding `Cc1ccc(C(=O)N2CCc3cc(CNC(=O)c4ccc(Br)cc4)ccc32)cc1`, the “activity change, negative = inhibition” value was -0.771%.
Same read-out and setting: under `CCOC(=O)c1c(C)[nH]c(CCC(=O)NCCCN2CCN(c3cccc(Cl)c3)CC2)c1C` stands 0.601%; under `Oc1c(C(c2ccc(F)cc2)N2CCN(Cc3ccccc3)CC2)sc2nc(-c3ccco3)nn12` (configuration not stated), 0.278%.
On the same count and under the same terms, under `O=C(NCc1ccc2c(c1)CCN2C(=O)c1ccccc1)c1ccccc1` stands 1.91%; under `COc1cccc(CNC(=O)CSc2c3c(nc4cc(Cl)ccc24)CCCC3)c1`, 3.18%; under `CC(C)C12CN3CC(C(C)C)(CN(C1)C3c1ccc(OCc3ccccc3)cc1)C2=O` (configuration not stated), -2.1%.
The same measure, in the same setting: under `CCOc1ccc(NC(=O)c2ncoc2-c2ccco2)cc1` stands 0%.
Turning to `Cn1nnnc1SCCCNCc1cccc(OCc2ccc(Cl)cc2)c1`, the Potency is 18.5 µM (active).
Regarding `CCC1CCCCN1C(=O)Cn1c(=O)n(CCCCCC(=O)NCc2ccccc2)c(=O)c2sccc21` (configuration not stated), the “activity change, negative = inhibition” value is -7.36%.
The same measure, in the same setting: under `COc1ccc(C(=O)Nc2nonc2-c2ccc(OC)c(OC)c2)cc1Cl` stands -29.4%.
As to `Cc1ccc2c(=O)c(C(=O)c3cccc(Cl)c3)cn(CC(=O)NCc3ccccc3)c2n1`, the “activity change, negative = inhibition” value is -0.846%.
Same read-out and setting: next, `CCc1ccc(C2CC(=O)c3c([nH]c(C(=O)OCc4ccc(C)cc4)c3C)C2)cc1` (configuration not stated): -16.6%; `CSc1nc(-c2ccccc2Cl)nc2c1Cc1c(CO)cnc(C)c1O2`: 2.72%; `Cc1nn2c(=O)cc(COC(=O)CNC(=O)c3ccc(F)cc3)nc2s1`: -6.97%.
In the case of `COc1ccc(N2CCN(c3cc(C)nc4nncn34)CC2)cc1`, the “activity change, negative = inhibition” value is -1.3%.
Still for that read-out and setting: next, `Cc1ccc(Cn2c(=O)n(-c3ccc(C)cc3)c(=O)c3c2c2cc(C)ccc2n3C)cc1`: -1.48%.
Take `CCN(CC)c1ccc(NS(=O)(=O)c2cc(-c3cc(C)no3)ccc2C)c(C)c1`: the “activity change, negative = inhibition” value is -10.9%.
The same measure, in the same setting: under `COc1cc(C(=O)Nc2ccc(OCc3cc(=O)n4cc(C)sc4n3)cc2)cc(OC)c1OC` stands -6.16%.
Take `CCC(=O)N1CCc2cc(CNC(=O)Nc3ccccc3Cl)ccc21`: the “activity change, negative = inhibition” value was -1.13%.
The same measure, in the same setting: next, `COc1ccc(N2C(=O)CSC23C(=O)N(Cc2cccc(F)c2)c2ccccc23)cc1Cl` (configuration not stated): -3.26%; `COc1cc(NC(=O)c2cc(C3CC3)nc3c2c(C)nn3-c2ccccc2)cc(OC)c1`: 2.09%.
The same measure, in the same setting: under `Cc1cccc(C)c1Nc1c(-c2ccccc2O)nc2ncccn12` stands -14%; under `CC(C)(C)c1ccc(OCC(=O)N2CCC(c3nc4ccccc4s3)CC2)cc1`, -9.26%.
The same measure, in the same setting: under `COc1cc(NC(=O)c2nc3ccccc3nc2C)cc(OC)c1OC` stands -17.4%; under `Cn1c(=O)c(C(=O)O)nn(-c2ccccc2)c1=O`, 11.1%.
As to `CCCn1ccc2c(OCC(=O)NCc3ccc(F)cc3)cccc2c1=O`, the “activity change, negative = inhibition” value is -1.85%.
Consider `Cn1nnnc1SCCNCc1ccc(Cl)c(Cl)c1`, for which the “activity change, negative = inhibition” value was -5.71%.
Consider `Fc1ccc(Nc2nc(SCc3ccccc3Cl)nc3ccccc23)cc1`, for which the “activity change, negative = inhibition” value is 3.14%.
Regarding `COc1cccc(NC(=O)CN2C(=O)c3ccccc3Sc3ncccc32)c1`, the “activity change, negative = inhibition” value was -4.27%.
On the same count and under the same terms, under `CC1=C(C(=O)OCC(C)C)C(c2ccc(OCc3ccccc3)cc2)N2C(=O)CCSC2=N1` (configuration not stated) stands -27.7%.
On the same count and under the same terms, next, `Cc1cccc(CNC(=O)c2cnc3sc(N4CCCCC4)nn3c2=O)c1`: 8.89%; `CCOC(=O)c1c(C)[nH]c(CCC(=O)Nc2ccc(OC)c(OC)c2)c1C`: 0.489%; `CC1=C(c2ccc(Cl)cc2)S(=O)(=O)N=C1N1CCN(c2cc(C)ccc2C)CC1`: 1.43%.
On to `Cc1ccc(NC(=O)c2cc3cc(C)ccc3n2C)cc1`, for which the “activity change, negative = inhibition” value was -1.67%.
On the same count and under the same terms, under `CCCCC(CC)CNC(=O)C1CCN(S(=O)(=O)c2cccc3nsnc23)CC1` (configuration not stated) stands 2.77%.
The same measure, in the same setting: under `COC(=O)c1cnn(-c2ccc(C(=O)Nc3ccc(OC(F)(F)F)cc3)cc2)c1N` stands -1.33%.
Take `CCc1ccc(NC(=O)c2cc3c(=O)n(Cc4cccnc4)ccc3nc2C)cc1`: the “activity change, negative = inhibition” value was -1.59%.
Turning to `CC1CCCCN1CCCNC(=O)Cn1ncc2c([nH]c3ccccc32)c1=O` (configuration not stated), the “activity change, negative = inhibition” value is -1.23%.
The same measure, in the same setting: under `Cc1ccc(Cn2c(=O)n(CCCC(=O)NCc3ccccc3Cl)c(=O)c3ccccc32)cc1` stands 5.87%.
The same measure, in the same setting: next, `Cc1ccccc1NC(=O)Cn1cc(C(=O)c2cccs2)c2ccccc21`: -14.7%; `COc1ccc(-c2nnc(SCC(=O)Nc3ccc(C(C)C)cc3)nc2-c2ccc(OC)c(OC)c2)cc1OC`: -3.8%.
Still for that read-out and setting: next, `Cc1ccc(S(=O)(=O)c2nnn3c2nc(N2CCN(c4ccccc4F)CC2)c2cc(Cl)ccc23)cc1C`: -0.0789%; `Cn1nnnc1SCCCNCc1ccc(Cl)cc1`: -9.59%; `Cc1ccc(-n2c(=O)c3cccnc3n2CC(=O)Nc2ccccc2C(F)(F)F)cc1C`: 3.08%.
As for `CCOC(=O)C1CCN(C(=O)CSc2c3c(nc4ccc(Cl)cc24)CCCC3)CC1`, the Potency was 18.5 µM (active).
For the molecule `CCOc1cccc(CC(=O)N2CCc3c([nH]c4ccccc34)C2c2ccc(OC)cc2)c1OCC` (configuration not stated), the “activity change, negative = inhibition” value was 9.34%.
The same measure, in the same setting: under `COc1ccc(OCCn2cc(C(=O)C3CCCCC3)c3ccccc32)cc1` stands 0.18%; under `O=C(/C=C/c1cn(CC(O)CN2CCc3ccccc32)c2ccccc12)c1ccc(Br)cc1` (configuration not stated), -17.5%.
As to `CC1=C(c2ccc(F)cc2)S(=O)(=O)N=C1N1CCC(C(=O)NCCc2ccccc2C)CC1`, the “activity change, negative = inhibition” value is -5.5%.
Turning to `CCOc1ccccc1N(CC)C(=O)c1cc2ccc3cccnc3c2[nH]1`, the “activity change, negative = inhibition” value is -0.703%.
On the same count and under the same terms, next, `CN(C)S(=O)(=O)c1ccc(C(=O)N(Cc2cccnc2)c2nc3c(F)cc(F)cc3s2)cc1`: -8.48%; `Cc1oc2ccc(O)c(CN3CCOCC3)c2c1C(=O)Nc1cccc(Cl)c1C`: 7.39%.
Same read-out and setting: next, `COc1ccc(NC(=O)c2cnc(Nc3ccc(C)c(Cl)c3)c3ccccc23)cc1OC`: 0.723%.
